Measurements from the emibetuzumab library of Makowski et al. (2022).
This is one part of the list. The hit rate among all sequences tested is not known here.

B1: VH:VL chains; a variant is named by its letters at X, in order (parent)
chain 1: QVQLVQSGAEVKKPGASVKVSCKASGYTFTDYXMHWVRQAPGQGLEWMGXVNPNXXXTTYNQKFEGRVTMTTDTSTSTAYMELRSLRSDDTAVYYCARXNXLDXWGQGTTVTVSS
chain 2: DIQMTQSPSSLSASVGDRVTITCSVSSSVSSIYLHWYQQKPGKAPKLLIYSTSNLASGVPSRFSGSGSGTDFTLTISSLQPEDFATYYCQVYSGYPLTFGGGTKVEIK

Variants of: B1
Test: yeast display scFab, FACS + sequencing
Conditions: with MET
Outline: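 Heavy-chain CDR mutant scFab yeast surface library, enriched by two magnetic rounds on HGFR-Fc-coated Protein A beads and then by FACS. Cells were labelled with 1 nM HGFR-Fc in PBSB with 1% milk and anti-Myc for 3 h at room temperature, and the top 50% antigen-positive cells were gated. Round-3 sorted and input populations were deep sequenced in two replicates. Antigen binding call: positive if a sequence occurred in both antigen-positive samples, negative if it occurred only in input.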

Variant	antigen binding call
YTEETDGF	no binding
SEARSYAV	no binding
SKGTDDWV	no binding
SAEEDDVY	no binding
VTGEDDGS	no binding
YRGGTFGF	no binding
YRGGSAGF	binds
YRGKGAGF	binds
YRGADFGF	no binding
YRTGTAGF	binds
YRGASSGF	binds
DEAKAAVD	no binding
SETGGDWV	no binding
YRGESSGF	binds
ARGKGSGD	no binding
STGKGSGV	no binding
VRGKGSGV	binds
VRGKGSGF	binds
VTGKGDGV	no binding
VTGTGSGF	no binding
SREAASGV	no binding
VRGKGDWV	no binding
SRGKGSGV	binds
VTGTGSLV	no binding

Variant	antigen binding call
DEGGTDAA	no binding
AAEKDDLA	no binding
YRKRSVVF chain 1 S115F	no binding
FRGKGSGF	binds
YRGKSSGF	binds
YRAKSAVF	binds
YRGKGAVF	binds
YTGTGAVF	no binding
DRAGDDVF	no binding
YRGKGSGS	binds
YRGKGDGS	no binding
YRGKGSGF	binds
DARGGDGS	no binding
FRTGDDGA	binds
FATGSDGA	no binding
FRETDFGA	no binding
DRAGDDGA	no binding
ARAGDDAV	no binding
DRTGDDVA	no binding
DRGGDDAA	no binding
FRTGDAGA	binds
FRTGDDAA	binds
DRAGDDAV	no binding
FRTGDDAV	binds

Variant	antigen binding call
DREEGDWV	no binding
STAEDFVV	no binding
YGAGDFGA	no binding
YAGKGFGA	no binding
YRKRTFGA	no binding
YRRGSFGA	binds
YRRGGFGA	binds
VRRGSFGA	no binding
YARTGFGA	binds
YAGRGFGA	no binding
VKAGGDSD	no binding
SKAGGSAD	binds
SEARSALD	no binding
YKAKGALD	binds
YKAGGALD	binds
SKKEDSAD	no binding
SKAGGDVD	no binding
SKAGGALD	binds
VATGDDVY	no binding
VRAGAFSV	no binding
DTGTGDVF	no binding
VEEEGDVY	no binding
AKTRDDVA	no binding
DRGGDAVV	no binding

Variant	antigen binding call
YGTRSYGV	no binding
YRTGAAGV	binds
YRTRSAGV	binds
YTTRGDGV	no binding
YRTRSAVV	binds
YRTRGAGV	binds
DTGTGSGA	no binding
VEGTGAGD	no binding
DAGKGAVV	no binding
DGGKNAVV	no binding
YAGKNAVV	binds
YRKGAAVV	binds
YTKRSAVV	no binding
YTGTSAVV	no binding
YRKGGAVV	binds
YRARSAVV	binds
SEARSAVV	no binding
YRARSSVV	binds
VTTKSDGY	no binding
YATGDDGV	no binding
SEGGTDVV	no binding
VRTEDSLD	binds
VRTEDSLV	no binding
VRTEDDVD	no binding

Variant	antigen binding call
VAGGDALD	no binding
VRTEDALV	binds
VTTEASLD	no binding
VTGGDSGD	no binding
VRTEDALD	binds
VRTEDDLV	no binding
VRTAASGD	no binding
VRTEDSGD	binds
DGGGNDLA chain 1 R87K	no binding
VAGTGFWV	no binding
AGETGFSA	no binding
VRTRSSLD	binds
YKARGALS	binds
YRAGGALS	binds
YRAKGALS	binds
YRARGALS	binds
DAARGDAV	no binding
VEKKDYSA	no binding
DEGGTAVA	no binding
DAGGAAVS	no binding
FTTRSALS	no binding
YRAKGAGS	binds
DAGKGALF	no binding
YRAKGALF	binds

Variant	antigen binding call
YRAAGAGS	binds
FRAGGALS	binds
YTGEADAS	no binding
SAERSAAF	no binding
DAGGASSA	no binding
SEEEGSGV	no binding
YRERGALS	binds
YRGGDYLV	binds
YEGGGDLV	no binding
YRGGGYLV	binds
YTTGGYLV	no binding
YRGGDDLV	no binding
YRGGDYSV	no binding
DETEGDVF	no binding
VKGEGDVY	no binding
VEERDDWF	no binding
SEARSDLA	no binding
SETGAALD	no binding
SRGGDDVA	no binding
SRGGSALA	binds
SRGKGALD	binds
SAGGGAGD	no binding
SRGGGALD	binds
SEARSALA	binds

Variant	antigen binding call
SRGGAAWA	no binding
SEARSSLA	no binding
SRGKGDAD	no binding
DGGRGDGA	no binding
AKTGNDVA	no binding
DTTGSALD	no binding
YRAGDALD	binds
DRAGDALD	binds
YRAEGALD	binds
DRREDALD	binds
DRAGDSLD	no binding
DAGAADVV	no binding
DRGGDDVD	no binding
AARADSAD	no binding
VGGGGAAD	no binding
YRAGGDAD	binds
AREGDAGD	no binding
YATAADAD	no binding
ARRTDVAD	binds
YTGGNDAD	no binding
YRRRGVAD	binds
VRRRGAAD	binds
FERRAFGY	no binding
YRRRGDAD	binds

Variant	antigen binding call
YRRRGAAD	binds
YRRGGAAD	binds
YRRKGDAD	no binding
AAARNFLF chain 1 V68I	no binding
SEARSSAS	no binding
DEGGTDSF	no binding
VKGASDVV	no binding
DTGGGAGA	no binding
VRGRGYAA	binds
YRGRGYAA	binds
VRGRGFAA	no binding
YKGRGYAA	binds
YKGRGYVA	no binding
VRGTGYAS	no binding
YRGKGYAA	binds
VTTRAASV	no binding
SREEGFSV	no binding
YGGGGAVA	no binding
VTGRGDLA	no binding
YGGRGAVA	binds
YRGRGVAA	binds
VRAGGDLA	no binding
YEGRGDVA	no binding
YRAGGYAA	binds

Variant	antigen binding call
VRGRGDLA	binds
SETKGDVY	no binding
DREEGFSV	no binding
AAGGDYVF	no binding
VTEGDAGD	no binding
YRRGGAWS	binds
YRRRGAWS	binds
YRRRGSWS	binds
YAKADYSS	no binding
YRRRGYSS	binds
YERRGSWS	no binding
VERRGSWS	no binding
VTRGDVWV	no binding
VTGTGDVV	no binding
SEGTGAGV	no binding
SKERGDLV	no binding
YRRRGSSS	binds
SKTKSDGS	no binding
SKRRGSLS	binds
YRRRGAAS	binds
YRRRGSLS	binds
